Drawing on publication PMC8384837, “Expanding the binding specificity for RNA recognition by a PUF domain”, this text covers binding signal for seven sequences.

Experiment in all cases: yeast three-hybrid, YBZ-1, SC-Leu-His + 0.5 mM 3-AT, 4 days
Holding throughout (settings): tags: N-Gal4 AD-HA kept; label: inside an RPR1-promoter hybrid RNA with tandem MS2 sites; ssRNA

One assay deals with PUM1 PUF domain R4-GFW (Homo sapiens, UniProt Q14671 828-1176, N971G;H972F;Q975W). The method in brief: (§1)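 Pumilio-1 PUF domain libraries, randomized at the three base-contacting residues of each repeat, were co-expressed with matching RNA elements from a centromeric plasmid in strain YBZ-1, which carries a LexA–MS2 coat fusion and a HIS3 reporter. Transformants grew for four days on SC-Leu (input) or on SC-Leu-His + 0.5 mM 3-AT (selection), and the repeat regions were PCR-amplified and Illumina-sequenced. The interaction score is the log change in variant frequency from input to selection. That logarithm is base 2, with a pseudocount of 1 where a variant was absent.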

The next assay concerns the target PUM1 PUF domain R4-FGR (Homo sapiens, UniProt Q14671 828-1176, N971F;H972G;Q975R). In short, it runs like this:
as §1

A further assay has as its target PUM1 PUF domain R5-QLS (Homo sapiens, UniProt Q14671 828-1176, C1007Q;R1008L;Q1011S). In short, it runs like this:
as §1

The next assay deals with PUM1 PUF domain R4-RMT (Homo sapiens, UniProt Q14671 828-1176, N971R;H972M;Q975T). The method in brief:
as §1

For a further assay, the target named is T1, PUM1 PUF domain R6-RWC (Homo sapiens, UniProt Q14671 828-1176, N1043R;Y1044W;Q1047C).
T1 sequence: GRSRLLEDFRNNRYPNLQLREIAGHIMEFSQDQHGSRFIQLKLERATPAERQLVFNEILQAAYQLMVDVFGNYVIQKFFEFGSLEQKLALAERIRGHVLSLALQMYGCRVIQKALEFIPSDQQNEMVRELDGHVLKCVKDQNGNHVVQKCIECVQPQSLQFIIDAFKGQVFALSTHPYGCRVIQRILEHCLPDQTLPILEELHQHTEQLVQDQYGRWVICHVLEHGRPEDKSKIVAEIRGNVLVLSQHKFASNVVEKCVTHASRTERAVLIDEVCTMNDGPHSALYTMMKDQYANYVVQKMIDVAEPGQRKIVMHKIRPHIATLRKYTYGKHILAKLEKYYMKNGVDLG
The method in brief: as §1

Another assay deals with PUM1 PUF domain R1-LRR (Homo sapiens, UniProt Q14671 828-1176, S863L;Q867R). In short, it runs like this: as §1
The target of a further assay is PUM1 PUF domain R1-SVR (Homo sapiens, UniProt Q14671 828-1176, R864V;Q867R). In short, it runs like this:
as §1

In the next assay the target is PUM1 PUF domain R5-NKR (Homo sapiens, UniProt Q14671 828-1176, C1007N;R1008K;Q1011R). In short, it runs like this:
as §1

PUM1 PUF domain R5-NKR, sequence (Q14671 828-1176 C1007N/R1008K/Q1011R): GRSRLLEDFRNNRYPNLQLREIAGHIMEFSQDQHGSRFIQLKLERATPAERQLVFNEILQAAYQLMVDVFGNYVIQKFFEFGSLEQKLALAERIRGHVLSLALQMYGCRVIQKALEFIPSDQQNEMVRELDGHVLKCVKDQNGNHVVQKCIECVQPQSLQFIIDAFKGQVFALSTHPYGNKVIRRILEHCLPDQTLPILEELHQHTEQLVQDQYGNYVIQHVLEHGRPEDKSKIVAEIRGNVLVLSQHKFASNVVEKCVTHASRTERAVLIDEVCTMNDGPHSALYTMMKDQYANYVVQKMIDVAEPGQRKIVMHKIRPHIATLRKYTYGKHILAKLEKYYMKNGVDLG

For the sequence “GGCUAGAACUAGUGGAUCCCCCGGCGCCCGGCGGCUCGAGCCCGGGUAAGUGUAUAUAGUCUGCAUGCCGCCGGGCGCCAUGCCUGCAGGUCGACUCUAGAAAACAUG”, the binding signal is 4.86 log2 enrichment (interaction score) with PUM1 PUF domain R4-GFW and 2.32 log2 enrichment (interaction score) with PUM1 PUF domain R4-FGR.
For “GGCUAGAACUAGUGGAUCCCCCGGCGCCCGGCGGCUCGAGCCCGGGUAAGUGUAAAUAGUCUGCAUGCCGCCGGGCGCCAUGCCUGCAGGUCGACUCUAGAAAACAUG”, the binding signal is 4.78 log2 enrichment (interaction score) with PUM1 PUF domain R4-GFW, 0.83 log2 enrichment (interaction score) with PUM1 PUF domain R5-QLS, 3.47 log2 enrichment (interaction score) in the assay with PUM1 PUF domain R4-RMT and 4.89 log2 enrichment (interaction score) in the assay with PUM1 PUF domain R6-RWC.
Turning to “GGCUAGAACUAGUGGAUCCCCCGGCGCCCGGCGGCUCGAGCCCGGGUAAGUGUAAAUUGUCUGCAUGCCGCCGGGCGCCAUGCCUGCAGGUCGACUCUAGAAAACAUG”, in the assay with PUM1 PUF domain R1-LRR, the binding signal is 2.97 log2 enrichment (interaction score).
On to “GGCUAGAACUAGUGGAUCCCCCGGCGCCCGGCGGCUCGAGCCCGGGUAAGUGUAAAUCGUCUGCAUGCCGCCGGGCGCCAUGCCUGCAGGUCGACUCUAGAAAACAUG”, for which the binding signal in the assay with PUM1 PUF domain R1-LRR was 2.97 log2 enrichment (interaction score); with PUM1 PUF domain R1-SVR, 3.35 log2 enrichment (interaction score).
On to “GGCUAGAACUAGUGGAUCCCCCGGCGCCCGGCGGCUCGAGCCCGGGUAAGUGUUAAUAGUCUGCAUGCCGCCGGGCGCCAUGCCUGCAGGUCGACUCUAGAAAACAUG”, for which, in the assay with PUM1 PUF domain R5-NKR, the binding signal was 5.24 log2 enrichment (interaction score).
In the case of “GGCUAGAACUAGUGGAUCCCCCGGCGCCCGGCGGCUCGAGCCCGGGUAAGUGUACAUAGUCUGCAUGCCGCCGGGCGCCAUGCCUGCAGGUCGACUCUAGAAAACAUG”, in the assay with PUM1 PUF domain R4-FGR, the binding signal was 2.88 log2 enrichment (interaction score).
Regarding “GGCUAGAACUAGUGGAUCCCCCGGCGCCCGGCGGCUCGAGCCCGGGUAAGUGUGAAUAGUCUGCAUGCCGCCGGGCGCCAUGCCUGCAGGUCGACUCUAGAAAACAUG”, in the assay with PUM1 PUF domain R5-QLS, the binding signal is 2.16 log2 enrichment (interaction score).
